Calls of active or inactive are those of the source. How the source made its calls: active means hit-call score of the fitted dose curve at least 0.9, where 1 is the maximum; inactive means score below 0.9.

Read-out in this assay: Plasminogen activator inhibitor-1 (PAI1), SERPINE1 (gene 5054)
The assay can be described thus: BSK_MyoF_PAI1: BioMAP Diversity Plus: MyoF Assay for Plasminogen activator inhibitor-1 (PAI1) Biomarker Activity (AID 2284256).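 On outcome: PAI-1 protein level measured by ELISA in fibroblast cultures; PAI-1 read 24 h after compound addition.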 To be noted: primary human lung fibroblasts. Summed up:
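Primary human lung fibroblasts are dosed and incubated 24 h. PAI-1 is then measured by ELISA, while parallel cultures undergo SRB staining for overt cytotoxicity. Increases over DMSO define activity.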
Turning to `CC1CCC(C(C)CS)CC1S` (stereo not drawn), the AC50 is 8.22 µM (active).
Same read-out and setting: to `O=C(O)C[C@H](O)C[C@H](O)/C=C/c1c(C2CC2)nc2ccccc2c1-c1ccc(F)cc1` belongs 5 µM (active).
On to `O=C(O)c1cn(-c2ccc(F)cc2)c2cc(N3CCNCC3)c(F)cc2c1=O`, for which the result was inactive.
As to `CC(C)Oc1ccccc1O`, the outcome was inactive.
Turning to `CC1COc2ccccc2N1C(=O)C(Cl)Cl` (stereo not drawn), the concentration at half-maximal activity (AC50) was 5.3 µM (active).
On to `Nc1cc([N+](=O)[O-])ccc1Cl`, for which the outcome was inactive.
With `CCCCCCCCCC=O`, the AC50 was 0.016 µM (active).
For `O=C(O)c1cn(C2CC2)c2cc(N3CCNCC3)c(F)cc2c1=O`, the outcome was inactive.
Consider `CCCCC(CC)COC(=O)/C=C\C(=O)OCC(CC)CCCC` (stereo not drawn), for which the result was inactive.
Same read-out and setting: to `CCCCCCCCC=O` belongs “inactive”.
On to `CN(CCOc1ccc(CC2SC(=O)NC2=O)cc1)c1ccccn1` (stereo not drawn), for which the AC50 is 0.0541 µM (active).
With `CC(C)c1ccc(C(C)C)cc1`, the result was inactive.
The same measure, in the same setting: to `CC(=O)/C=C/C1=C(C)CCCC1(C)C` belongs “inactive”.
